Test results from patent US20160355875, “METHODS AND KITS FOR DETECTING NUCLEIC ACID SEQUENCES OF INTEREST USING DNA-BINDING PROTEIN DOMAIN” (CELLECTIS, published 2016).

Molecular target: T1, TALE RAGT2-Renila luciferase fusion (pCLS24992) (artificial, UniProt P14727 SEQ:21-699)
T1 chain: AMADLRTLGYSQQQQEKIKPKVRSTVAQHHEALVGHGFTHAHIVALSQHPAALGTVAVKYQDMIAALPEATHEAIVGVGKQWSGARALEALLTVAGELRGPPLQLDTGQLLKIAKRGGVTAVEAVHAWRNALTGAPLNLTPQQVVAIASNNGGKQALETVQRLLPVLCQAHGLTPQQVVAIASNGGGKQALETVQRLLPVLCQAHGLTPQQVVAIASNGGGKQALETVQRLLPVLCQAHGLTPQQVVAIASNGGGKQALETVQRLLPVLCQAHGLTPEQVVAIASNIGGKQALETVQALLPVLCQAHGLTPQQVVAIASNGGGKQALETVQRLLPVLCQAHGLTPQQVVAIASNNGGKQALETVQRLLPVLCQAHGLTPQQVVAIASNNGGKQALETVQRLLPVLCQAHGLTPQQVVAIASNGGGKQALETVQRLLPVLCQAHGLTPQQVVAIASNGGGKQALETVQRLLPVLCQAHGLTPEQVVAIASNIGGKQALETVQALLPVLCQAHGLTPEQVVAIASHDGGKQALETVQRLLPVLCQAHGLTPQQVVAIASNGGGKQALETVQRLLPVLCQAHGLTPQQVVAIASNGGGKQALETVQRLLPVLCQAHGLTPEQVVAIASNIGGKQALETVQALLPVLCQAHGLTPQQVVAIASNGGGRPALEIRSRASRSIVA
Assay: mutation at T0 reduces luminescence by more than 60%; capture plus TALE binding
Conditions: tags: N-terminal His tag, C-terminal Renilla luciferase fusion; deltaN152 N-terminal domain, C11 C-terminal truncation; expressed in E. coli; label: biotin on bait; mismatched duplex
Description: Different ssDNA targets (SEQ ID NO 6-20) harboring unique or multiple mutations with respect to the ssDNA wild type pray (SEQ ID NO 5, 10 pmol) were synthesized and used to assess the specificity of TALE RAGT2-Renila detector system. We first studied the effect of increasing amount of mutation within the ssDNA target on the luminescence of TALE RAGT2-Renila according to the detection protocol described earlier. Briefly, 10 pmol of ssDNA wild type or mutated were incubated with the ssDNA biotinylated pray already immobilized on the streptavidine coated plate. The mixture was heated and allow to cool down to RT. After washing the well with high and low salt containing TBST buffers, an excess of TALE RAGT2-Renila was added to the well (^{˜}300 pmol total), the unbound was then removed by two low salt buffer washing steps and the reaction mixture was added to determine luminescence. The luminescence obtained for each of the ssDNA prays used is illustrated in FIG. 20.

B1: pray SEQ 6 :bait (dsDNA)
DNA 1: CATGGTTTATGGTTACTTATGG
DNA 2: GTACAAAAAAGCAGTCGACTAGGGATAACAGGGTAATTATATAAACCTAACCCTCTTAGCATGAAGGTACCATAAGTAACCATAAACAATG
  binding signal: < 40 % of WT
